Screening data as filed in PubChem BioAssay.
A3A deaminase = APOBEC3A ssDNA deaminase inhibitors, primary screen, selectivity assay for APOBEC3G inhibitor project, biochemical, FAM/TAMRA oligo cleavage fluorescence; DNA dC->dU-editing enzyme APOBEC-3A (Homo sapiens), P31941; recombinant A3A, FAM/TAMRA ssDNA deamination fluorescence; inhibition, % at 20 µM; hit rate 0.41% among 330,000; AID 493011, 2011;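 active = at least 40% inhibition at 20 µM here, with at most 30% in a related deaminase screen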
NTR1 agonist = agonists of human NTR1, primary screen, imaging, U2OS cells, beta-arrestin-GFP, high content; NTR1-U2OS beta-arrestin-GFP spot imaging, agonist mode; hit rate 0.17% among 330,000; Neurotensin receptor type 1 (Homo sapiens), P30989; activation, % at 20 µM; AID 493036, 2011;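 active = activation at or above 40% of the spot to cytoplasm intensity ratio, with at least 20 cells analyzed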
Target sequence (P30989 whole entry, looked up): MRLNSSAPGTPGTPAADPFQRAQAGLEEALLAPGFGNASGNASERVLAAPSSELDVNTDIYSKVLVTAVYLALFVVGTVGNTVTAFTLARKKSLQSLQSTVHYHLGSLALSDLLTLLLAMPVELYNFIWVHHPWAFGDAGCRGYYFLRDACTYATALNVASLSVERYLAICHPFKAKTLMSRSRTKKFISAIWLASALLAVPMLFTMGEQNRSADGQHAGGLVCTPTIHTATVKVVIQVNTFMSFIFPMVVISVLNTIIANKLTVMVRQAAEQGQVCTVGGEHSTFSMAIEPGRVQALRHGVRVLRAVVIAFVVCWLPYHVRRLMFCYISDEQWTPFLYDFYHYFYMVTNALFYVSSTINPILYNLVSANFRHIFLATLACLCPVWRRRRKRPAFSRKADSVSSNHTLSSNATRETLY
APOBEC3G inh = APOBEC3G DNA deaminase inhibitors, primary screen, biochemical, fluorescence, single-stranded DNA substrate, uHTS. DNA dC->dU-editing enzyme APOBEC-3G (Homo sapiens), Q9HC16. recombinant A3G, ssDNA deamination FAM/TAMRA fluorescence. inhibition, % at 20 µM. hit rate 0.28% among 330,000;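 active = inhibition of at least 40% at 20 µM, with no more than 30% in the related APOBEC3A deaminase screen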
AHR activator = AHR activators, primary screen, cell-based, luminescence, luciferase reporter, human; Aryl hydrocarbon receptor (Homo sapiens), P35869; AHR-responsive luciferase reporter cells; activation, % at 5 µM; hit rate 2.5% among 320,000; AID 2796, 2010; in the data active = activation above about 47%
A number is an active result; i = inactive; nt = no result shown. An excerpt weighted towards active compounds, which were near 3.2% of everything screened.

SMILES	A3A deaminase	NTR1 agonist	APOBEC3G inh	AHR activator
O=C(NNC(=O)c1cc2ccccc2[nH]1)OCc1ccccc1	i	i	i	66
Cc1[nH]nc(-c2ccc(OCc3cnn(-c4ccccc4)c3)cc2O)c1Oc1ccccc1F	i	i	i	50
Cc1cccc(N2CCN(C(=O)c3cc(S(=O)(=O)N4CCOCC4)cn3C)CC2C)c1 (stereo not drawn)	i	i	i	i
Cc1[nH]n(-c2ccccc2)c(=O)c1N=Nc1c(Cl)cccc1Cl	i	i	i	i
COc1ccc(C(=O)Nc2ccc3[nH]ncc3c2)cc1	i	i	i	i
O=[N+]([O-])c1cccc(C(=Nc2cccc(Cl)c2)NO)c1	i	i	i	88.5
COc1ccc(NC(=O)COC(=O)CCc2ccc(S(=O)(=O)N3CCOCC3)cc2)c(OC)c1	i	i	i	i
Nc1c(C(=O)N2CCCCCC2)oc2ccccc12	i	i	i	73
CC1(C)CC2CC(C)(CN2C(=O)COC(=O)c2cncc(Br)c2)C1 (stereo not drawn)	i	i	i	i
COc1ccc(C(=O)/C=C2\Sc3ccccc3N2C)cc1	i	i	i	50
COc1cc(OC)cc(-c2sc3ccc(OC)cc3c2C#CC2(N)CCCCC2)c1	i	i	i	i
COc1ccccc1/C=N/NC(=S)Nc1cccnc1	i	i	i	59
CS(=O)(=O)c1ccc(C(=O)OCc2nnc(-c3ccc(Cl)cc3)o2)cc1[N+](=O)[O-]	i	41	i	i
COc1cc2c(cc1NC(=O)COC(=O)[C@@H](NS(=O)(=O)c1cccc(Cl)c1)C(C)C)oc1ccccc12	i	i	i	57.3
COc1ccc(OC)c(S(=O)(=O)Oc2ccc(N)c3ccccc23)c1	i	i	i	61.1
CC(C)CCN(C(=O)COc1ccc(C#N)cc1)c1c(N)n(Cc2ccccc2)c(=O)[nH]c1=O	i	i	i	i
CCSCCOC(=O)C1=C(C)N(C)C(=O)NC1c1ccc2c(c1)OCO2 (stereo not drawn)	i	i	i	i
CCOc1ccc(NC(=O)CCC(=O)N/N=C2\CCCc3ccccc32)cc1	i	i	i	nt
Cc1ccc(N2CC(O)(c3cccs3)[N+]3=C2CCCC3)cc1 (stereo not drawn)	i	i	i	i
CC(C)(C)c1ccc(/C=N/NC(=S)Nc2cccnc2)cc1	i	i	i	i
CC(=O)Nc1nc(-c2ccc(Cl)cc2)ns1	i	i	i	84.3
CCOC(=O)c1nnc(-c2ccc(C)cc2)nc1N1CCSCC1	i	i	i	57
NS(=O)(=O)c1ccc(Nc2nc(-c3ccc(O)cc3O)cs2)cc1	i	i	i	i
CNC(C)C#Cc1ccc2c(=O)c3c(OC)cccc3oc2c1 (stereo not drawn)	i	i	i	97
O=C(c1ccc2c(c1)OCO2)C1CCCN(Cc2cccn2-c2cccnc2)C1 (stereo not drawn)	i	i	i	49.5
SMILES	A3A deaminase	NTR1 agonist	APOBEC3G inh	AHR activator
Cc1ccc(C(O)(COC(=O)C(C)C)COC(=O)C(C)C)c(O)c1	i	i	i	i
Cc1cccc(OC(=O)NCCOC(=O)N(O)c2ccc(Cl)cc2)c1	i	i	i	53
CN(C)c1ccc(N=C/C=C2\N(C)c3ccccc3C2(C)C)cc1	i	i	i	150
COc1ccc(C2=NN(C(C#N)c3ccc(OC)cc3)C(c3ccccc3)C2)cc1 (stereo not drawn)	nt	nt	nt	54
Cc1cc(=O)oc2cc(OCCCC[n+]3ccccc3)ccc12	i	i	i	i
Cc1cnc(NC(=O)c2sc(Nc3ccccc3)nc2N)o1	i	i	i	54.6
Cc1c(/C=N/Nc2nc3ccccc3[nH]2)c2ccccc2n1C	i	i	i	108.0
C/C(=N\Nc1ccccn1)c1ccc(Br)s1	i	i	i	70
COC(=O)C1=CN(c2ccc(F)cc2)C=C(C(=O)OC)C1c1ccc(O)cc1	i	i	i	i
C=CCn1c(NC(=O)c2ccco2)nc2ccccc21	i	i	i	68.0
C/C(=N\Nc1nc2ccccc2[nH]1)c1ccccn1	i	i	i	i
CCCCNc1nnc(SCC(=O)c2c[nH]c3ccccc23)s1	i	i	i	57
CCOC(=O)CSc1nnc(NC(=O)c2cccc([N+](=O)[O-])c2C)s1	i	i	i	i
CCN(CC)S(=O)(=O)c1ccc2[nH]c(=O)cc(C(=O)Nc3ccc(C)c(S(=O)(=O)N(CC)CC)c3)c2c1	i	i	i	i
CCOc1ccc(CC(=O)N/N=C(\C)c2cccnc2)cc1	i	i	i	nt
CSC1=NSC2=NC(=O)/C(=C\c3coc4ccccc4c3=O)C(=N)N12	nt	nt	nt	i
O=c1oc2ccc3ccccc3c2cc1-c1nnc(-c2ccccc2)o1	i	i	i	i
CC(=O)c1c(C)[nH]c(C(=O)COc2ccc3ccc(=O)oc3c2)c1C	i	i	i	56
CC1(C)C2CC=C(/C=N/NC(=S)Nc3cccnc3)C1C2 (stereo not drawn)	i	i	i	65
